Data published in the supplement of paper PMC11732987, “Enantioselective OTUD7B fragment discovery through chemoproteomics screening and high-throughput optimisation” (Communications Chemistry, 2025).

Legend:
Assay in all cases: log2 ratio of Biotin-Ahx-Ub-VS probe labelling (fragment/DMSO); higher = less target engagement (more negative = stronger competition), active = hit call of the paper (q ≤ 0.05, log2 ratio ≤ -1)
Settings in all cases: compound concentration: 200 uM; treatment time: 3 h
USP19 = target: T1, USP19 (UniProt O94966)
T1 sequence (whole entry): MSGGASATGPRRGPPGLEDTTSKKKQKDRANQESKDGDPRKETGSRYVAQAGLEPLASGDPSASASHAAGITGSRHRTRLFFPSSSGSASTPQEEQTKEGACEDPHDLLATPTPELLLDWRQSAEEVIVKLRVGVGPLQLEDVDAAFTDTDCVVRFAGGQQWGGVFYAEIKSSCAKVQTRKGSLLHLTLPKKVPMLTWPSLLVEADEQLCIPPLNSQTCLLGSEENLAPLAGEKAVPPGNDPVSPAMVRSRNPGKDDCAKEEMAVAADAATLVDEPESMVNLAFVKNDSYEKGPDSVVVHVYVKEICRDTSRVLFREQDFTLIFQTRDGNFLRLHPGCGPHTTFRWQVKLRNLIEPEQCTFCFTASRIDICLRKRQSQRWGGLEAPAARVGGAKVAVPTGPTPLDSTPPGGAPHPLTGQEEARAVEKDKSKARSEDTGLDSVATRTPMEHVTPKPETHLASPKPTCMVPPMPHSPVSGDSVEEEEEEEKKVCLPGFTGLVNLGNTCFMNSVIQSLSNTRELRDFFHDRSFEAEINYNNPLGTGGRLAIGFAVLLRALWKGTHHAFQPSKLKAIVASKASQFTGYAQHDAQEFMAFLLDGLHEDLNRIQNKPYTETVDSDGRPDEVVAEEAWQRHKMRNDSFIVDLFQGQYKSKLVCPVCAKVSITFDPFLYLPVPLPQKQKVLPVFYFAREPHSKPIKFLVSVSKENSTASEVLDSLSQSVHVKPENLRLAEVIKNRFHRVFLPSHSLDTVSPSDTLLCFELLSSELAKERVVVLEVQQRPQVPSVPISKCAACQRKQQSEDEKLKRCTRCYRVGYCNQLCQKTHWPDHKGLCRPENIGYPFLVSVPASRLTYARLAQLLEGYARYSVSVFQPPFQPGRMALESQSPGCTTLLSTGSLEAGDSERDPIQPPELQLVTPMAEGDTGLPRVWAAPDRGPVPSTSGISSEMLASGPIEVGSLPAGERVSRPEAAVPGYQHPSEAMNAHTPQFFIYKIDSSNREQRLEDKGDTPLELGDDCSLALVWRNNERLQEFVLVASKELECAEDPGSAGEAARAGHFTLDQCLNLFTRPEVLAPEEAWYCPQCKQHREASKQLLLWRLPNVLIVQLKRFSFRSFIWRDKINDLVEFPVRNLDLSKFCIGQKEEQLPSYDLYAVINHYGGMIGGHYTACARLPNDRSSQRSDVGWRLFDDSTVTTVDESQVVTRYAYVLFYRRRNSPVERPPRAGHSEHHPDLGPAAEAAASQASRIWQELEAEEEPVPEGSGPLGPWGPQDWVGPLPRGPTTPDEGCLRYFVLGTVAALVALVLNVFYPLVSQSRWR
Method in brief: (§1)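 Triplicate samples of HEK293T lysate, 495 µg each, received fragment at 200 µM or vehicle for 3 h, followed by Biotin-Ahx-Ub-VS (0.5 µM final) for 1 h. After NeutrAvidin enrichment of labelled DUBs and LysC/trypsin digestion, peptides were run by diaPASEF LC-MS/MS. The values are average log2 fragment/vehicle ratios from global-median-normalised Spectronaut label-free quantities, tested by unpaired t-test on proteins having ≥2 unique peptides.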

USP24 = USP24 (UniProt Q9UPU5)
USP24, sequence (Q9UPU5 whole entry): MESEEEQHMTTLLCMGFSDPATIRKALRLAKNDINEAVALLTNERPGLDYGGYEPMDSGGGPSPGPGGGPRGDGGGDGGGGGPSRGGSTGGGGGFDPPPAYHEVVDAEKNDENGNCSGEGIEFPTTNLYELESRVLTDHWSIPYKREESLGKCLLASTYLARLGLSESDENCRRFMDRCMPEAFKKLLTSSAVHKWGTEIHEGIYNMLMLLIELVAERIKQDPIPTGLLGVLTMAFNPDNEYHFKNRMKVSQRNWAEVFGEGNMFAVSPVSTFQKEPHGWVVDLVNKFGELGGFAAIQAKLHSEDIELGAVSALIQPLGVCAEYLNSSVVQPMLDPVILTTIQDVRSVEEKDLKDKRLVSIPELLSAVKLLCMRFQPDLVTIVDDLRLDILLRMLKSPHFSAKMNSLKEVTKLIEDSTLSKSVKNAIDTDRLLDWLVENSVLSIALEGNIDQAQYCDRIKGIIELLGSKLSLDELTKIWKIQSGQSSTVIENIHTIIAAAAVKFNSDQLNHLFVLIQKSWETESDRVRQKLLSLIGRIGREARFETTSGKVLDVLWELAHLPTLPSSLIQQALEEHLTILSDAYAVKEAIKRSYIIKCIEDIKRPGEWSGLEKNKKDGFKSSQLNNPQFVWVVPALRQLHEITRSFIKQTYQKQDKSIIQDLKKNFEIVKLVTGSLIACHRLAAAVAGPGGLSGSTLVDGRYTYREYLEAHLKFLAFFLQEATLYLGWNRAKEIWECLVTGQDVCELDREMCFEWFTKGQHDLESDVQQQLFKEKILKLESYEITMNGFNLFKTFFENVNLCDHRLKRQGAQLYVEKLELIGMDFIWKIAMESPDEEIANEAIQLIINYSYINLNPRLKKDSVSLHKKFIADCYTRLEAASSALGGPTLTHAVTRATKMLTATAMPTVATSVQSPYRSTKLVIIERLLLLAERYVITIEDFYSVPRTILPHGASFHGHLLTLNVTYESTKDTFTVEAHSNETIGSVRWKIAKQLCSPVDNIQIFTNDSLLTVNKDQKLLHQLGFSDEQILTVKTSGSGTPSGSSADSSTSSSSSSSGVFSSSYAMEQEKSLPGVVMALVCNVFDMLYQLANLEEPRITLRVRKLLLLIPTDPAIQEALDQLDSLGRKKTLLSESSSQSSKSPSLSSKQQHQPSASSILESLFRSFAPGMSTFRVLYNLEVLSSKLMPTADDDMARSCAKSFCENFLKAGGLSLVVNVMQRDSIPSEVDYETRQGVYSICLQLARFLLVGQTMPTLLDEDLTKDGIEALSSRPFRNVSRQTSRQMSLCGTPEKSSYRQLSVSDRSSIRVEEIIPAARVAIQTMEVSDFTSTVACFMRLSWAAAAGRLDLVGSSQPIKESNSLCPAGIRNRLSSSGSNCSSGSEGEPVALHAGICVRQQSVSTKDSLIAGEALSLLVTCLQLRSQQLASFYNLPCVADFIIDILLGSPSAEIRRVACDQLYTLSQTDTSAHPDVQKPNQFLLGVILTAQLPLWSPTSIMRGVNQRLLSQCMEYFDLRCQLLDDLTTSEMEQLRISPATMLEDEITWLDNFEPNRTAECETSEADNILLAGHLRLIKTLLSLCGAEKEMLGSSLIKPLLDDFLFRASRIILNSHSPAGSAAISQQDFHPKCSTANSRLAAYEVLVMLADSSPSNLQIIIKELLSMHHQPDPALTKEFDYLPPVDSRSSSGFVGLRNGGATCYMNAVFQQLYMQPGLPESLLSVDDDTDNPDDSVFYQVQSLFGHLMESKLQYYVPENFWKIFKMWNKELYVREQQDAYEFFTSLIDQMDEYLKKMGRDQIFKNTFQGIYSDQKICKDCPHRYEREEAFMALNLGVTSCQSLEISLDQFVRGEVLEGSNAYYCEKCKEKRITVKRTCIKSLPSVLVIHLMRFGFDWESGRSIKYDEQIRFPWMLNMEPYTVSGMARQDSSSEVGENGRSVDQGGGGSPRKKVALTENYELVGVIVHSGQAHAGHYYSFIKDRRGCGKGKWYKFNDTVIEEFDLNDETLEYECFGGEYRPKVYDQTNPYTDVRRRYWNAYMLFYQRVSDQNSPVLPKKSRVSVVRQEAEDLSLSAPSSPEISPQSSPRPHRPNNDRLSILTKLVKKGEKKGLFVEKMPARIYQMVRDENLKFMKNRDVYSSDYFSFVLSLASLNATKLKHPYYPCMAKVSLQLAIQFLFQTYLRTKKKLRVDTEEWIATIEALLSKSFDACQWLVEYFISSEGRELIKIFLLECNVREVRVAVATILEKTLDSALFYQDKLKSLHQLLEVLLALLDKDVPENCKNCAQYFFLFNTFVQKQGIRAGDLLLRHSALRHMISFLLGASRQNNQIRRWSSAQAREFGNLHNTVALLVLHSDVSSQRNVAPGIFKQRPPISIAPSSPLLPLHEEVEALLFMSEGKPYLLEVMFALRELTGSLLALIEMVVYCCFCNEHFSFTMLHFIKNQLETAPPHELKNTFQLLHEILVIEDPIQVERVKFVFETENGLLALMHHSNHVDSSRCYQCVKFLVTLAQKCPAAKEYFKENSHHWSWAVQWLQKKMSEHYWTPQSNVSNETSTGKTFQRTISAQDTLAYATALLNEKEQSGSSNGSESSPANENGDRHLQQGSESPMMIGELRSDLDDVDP
Method in brief: as §1

USP25 = target: T2, USP25 (UniProt Q9UHP3)
T2 sequence (whole entry): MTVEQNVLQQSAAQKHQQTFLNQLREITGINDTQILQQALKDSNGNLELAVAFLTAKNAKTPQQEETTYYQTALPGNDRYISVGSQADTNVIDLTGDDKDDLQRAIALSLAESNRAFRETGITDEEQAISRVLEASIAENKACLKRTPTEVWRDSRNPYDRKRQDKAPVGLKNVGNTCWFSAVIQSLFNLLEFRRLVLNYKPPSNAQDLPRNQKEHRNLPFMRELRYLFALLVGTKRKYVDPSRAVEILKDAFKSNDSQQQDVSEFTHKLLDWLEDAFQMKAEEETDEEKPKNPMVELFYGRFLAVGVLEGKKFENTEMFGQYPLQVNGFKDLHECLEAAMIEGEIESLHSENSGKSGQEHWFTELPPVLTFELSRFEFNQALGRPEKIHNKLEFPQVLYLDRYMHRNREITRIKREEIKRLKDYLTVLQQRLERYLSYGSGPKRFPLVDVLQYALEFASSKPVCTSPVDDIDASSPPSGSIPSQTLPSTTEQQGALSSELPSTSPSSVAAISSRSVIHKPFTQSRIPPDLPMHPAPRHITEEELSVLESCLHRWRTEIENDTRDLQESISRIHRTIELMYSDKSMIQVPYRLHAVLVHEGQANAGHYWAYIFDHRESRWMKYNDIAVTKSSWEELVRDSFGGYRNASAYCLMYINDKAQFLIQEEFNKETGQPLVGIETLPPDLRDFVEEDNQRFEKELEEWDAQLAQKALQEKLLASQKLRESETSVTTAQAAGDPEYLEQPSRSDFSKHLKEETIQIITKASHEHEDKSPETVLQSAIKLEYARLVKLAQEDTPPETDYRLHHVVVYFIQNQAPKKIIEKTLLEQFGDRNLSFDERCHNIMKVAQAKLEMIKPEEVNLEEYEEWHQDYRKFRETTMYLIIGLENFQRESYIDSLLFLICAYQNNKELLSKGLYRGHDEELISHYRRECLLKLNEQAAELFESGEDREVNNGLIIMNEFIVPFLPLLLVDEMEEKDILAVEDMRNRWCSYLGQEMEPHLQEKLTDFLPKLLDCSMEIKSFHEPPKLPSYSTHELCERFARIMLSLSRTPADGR
Method in brief: as §1

USP28 = target: T3, USP28 (UniProt Q96RU2)
T3 sequence (whole entry): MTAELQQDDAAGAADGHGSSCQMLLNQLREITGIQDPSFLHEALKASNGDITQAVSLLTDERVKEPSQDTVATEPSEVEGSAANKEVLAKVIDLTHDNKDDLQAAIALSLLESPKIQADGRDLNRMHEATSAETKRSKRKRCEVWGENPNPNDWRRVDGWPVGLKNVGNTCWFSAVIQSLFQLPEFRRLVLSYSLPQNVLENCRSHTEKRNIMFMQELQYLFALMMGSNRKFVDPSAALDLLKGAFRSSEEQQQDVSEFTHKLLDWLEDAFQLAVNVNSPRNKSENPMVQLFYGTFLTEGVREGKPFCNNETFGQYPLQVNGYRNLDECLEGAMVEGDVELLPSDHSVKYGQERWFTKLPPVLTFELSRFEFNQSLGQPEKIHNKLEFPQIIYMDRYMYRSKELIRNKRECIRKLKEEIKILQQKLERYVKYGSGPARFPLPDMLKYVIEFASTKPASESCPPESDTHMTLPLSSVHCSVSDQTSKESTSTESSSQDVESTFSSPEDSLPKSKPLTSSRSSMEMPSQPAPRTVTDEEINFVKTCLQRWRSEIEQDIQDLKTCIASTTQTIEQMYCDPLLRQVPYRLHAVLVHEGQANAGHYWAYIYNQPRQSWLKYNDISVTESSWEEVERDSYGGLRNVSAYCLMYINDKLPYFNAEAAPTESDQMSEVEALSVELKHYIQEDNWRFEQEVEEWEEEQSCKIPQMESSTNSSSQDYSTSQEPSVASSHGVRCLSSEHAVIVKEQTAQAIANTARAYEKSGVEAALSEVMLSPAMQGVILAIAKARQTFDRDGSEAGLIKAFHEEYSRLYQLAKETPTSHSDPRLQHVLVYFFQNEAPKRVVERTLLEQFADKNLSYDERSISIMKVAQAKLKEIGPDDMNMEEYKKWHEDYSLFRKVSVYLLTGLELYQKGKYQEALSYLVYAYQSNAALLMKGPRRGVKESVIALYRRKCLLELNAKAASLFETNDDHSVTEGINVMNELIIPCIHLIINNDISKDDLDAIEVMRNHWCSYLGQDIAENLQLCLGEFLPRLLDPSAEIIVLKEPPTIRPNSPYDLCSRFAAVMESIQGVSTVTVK
Method in brief: as §1

Measured: log2 ratio of Biotin-Ahx-Ub-VS probe labelling

Cl.Cn1nc2c(c1CNC(=O)CCl)CCCC2
inactive: USP19 0.00104 | USP24 -0.0442 | USP25 -0.147 | USP28 -0.325
